The campaign covered roughly 5,500 compounds. About 2,000 (36%) were called active. Not shown: some 18% with an inconclusive outcome. Some of the results follow. Unmarked numbers belong to inactive results. Rule as the data show it: active = normalized growth mostly below about 0.91 (no sharp cut-off); inconclusive = no clear call, values can overlap the other calls; inactive = mostly above about 0.92.
Assay: chemical genetic growth profiling, strain panel (AID 1159580);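 also: tested at 20 µM; growth read once vehicle control cultures reached saturation at 30 °C; 1 = growth at the plate median or of vehicle wells; lower values mean less growth of the strain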
Conditions: S. cerevisiae deletion strains, growth OD
[1] = locus YDR150W, strain NUM1, hits give low values
[2] = locus YGR078C, strain PAC10, hits give low values
[3] = locus YPL055C, strain LGE1, hits give low values
[4] = locus YDL101C, strain DUN1, hits give low values
[5] = locus YHR030C, strain SLT2, hits give low values

COc1ccccc1N1CCN(CC(O)COc2cccc3ccccc23)CC1 (stereo not drawn)
normalized growth (locus YAL040C, strain CLN3, hits give low values): 0.993 | normalized growth (locus YCL061C, strain MRC1 (second series), hits give low values): 0.992 | normalized growth [1]: 0.998 | normalized growth (locus YDR363W, strain ESC2, hits give low values): 0.965 | normalized growth (locus YER002W, strain NOP16, hits give low values): 1.02 | normalized growth [2]: 0.978 | normalized growth (locus YNL175C, strain NOP13, hits give low values): 1.01 | normalized growth (locus YNL197C, strain WHI3, hits give low values): 1.04 | normalized growth (locus YNL224C, strain SQS1, hits give low values): 0.99 | normalized growth (locus YOR083W, strain WHI5 (second series), hits give low values): 1.02 | normalized growth [3]: 0.976

OC(CSc1ccccc1)CN1CCN(c2ccc(C(F)(F)F)cn2)CC1 (stereo not drawn)
normalized growth (locus YAL013W, strain DEP1, hits give low values): 1.01 | normalized growth (locus YBR229C, strain ROT2, hits give low values): 1 | normalized growth [4]: 1.01 | normalized growth (locus YDL134C, strain PPH21, hits give low values): 0.185 (active) | normalized growth [1]: 0.87 | normalized growth (locus YEL061C, strain CIN8, hits give low values): 0.657 (active) | normalized growth [2]: 1 | normalized growth [5]: 0.203 (active) | normalized growth (locus YHR087W, strain rtc3, hits give low values): 0.994 | normalized growth (locus YJR043C, strain POL32, hits give low values): 0.991 | normalized growth (locus YJR075W, strain HOC1, hits give low values): 1 | normalized growth (locus YLR039C, strain RIC1, hits give low values): 0.591 (active) | normalized growth (locus YLR058C, strain SHM2 (second series), hits give low values): 1.01 | normalized growth (locus YLR085C, strain ARP6, hits give low values): 0.387 (active) | normalized growth (locus YLR262C, strain YPT6, hits give low values): 0.468 (active) | normalized growth (locus YML094W, strain GIM5, hits give low values): 0.686 (active) | normalized growth (locus YMR219W, strain ESC1, hits give low values): 1 | normalized growth (locus YMR263W, strain SAP30, hits give low values): 0.966 | normalized growth (locus YMR307W, strain GAS1, hits give low values): 0.698 | normalized growth (locus YNL153C, strain GIM3, hits give low values): 1.03 | normalized growth (locus YNL298W, strain CLA4 (second series), hits give low values): 0.601 (active) | normalized growth (locus YNL322C, strain KRE1, hits give low values): 1.01 | normalized growth (locus YNR030W, strain Alg12, hits give low values): 0.668 (active) | normalized growth [3]: 0.898 | normalized growth (locus YPL241C, strain CIN2, hits give low values): 0.763 (active) | normalized growth (locus YPR135W, strain CTF4, hits give low values): 0.442 (active)

OC(CSc1ccccc1)CN1CCN(c2nc(-c3ccccc3)ns2)CC1 (stereo not drawn)
normalized growth (locus YAR019C, strain CDC15, hits give low values): 0.991 | normalized growth (locus YBL105C, strain PKC1, hits give low values): 0.977 | normalized growth (locus YBR135W, strain CKS1, hits give low values): 0.993 | normalized growth (locus YBR136W, strain MEC1, hits give low values): 0.977 | normalized growth (locus YBR160W, strain CDC28, hits give low values): 0.982 | normalized growth (locus YDL017W, strain CDC7, hits give low values): 0.989 | normalized growth (locus YDL028C, strain MPS1, hits give low values): 0.99 | normalized growth [4]: 0.98 | normalized growth (locus YDL108W, strain KIN28, hits give low values): 0.99 | normalized growth (locus YDL132W, strain cdc53, hits give low values): 0.996 | normalized growth (locus YDL214C, strain PRR2, hits give low values): 0.932 | normalized growth (locus YDR052C, strain DBF4, hits give low values): 0.981 | normalized growth (locus YDR054C, strain cdc34, hits give low values): 0.977 | normalized growth (locus YDR226W, strain ADK1, hits give low values): 0.989 | normalized growth (locus YDR477W, strain SNF1, hits give low values): 0.931 | normalized growth (locus YER123W, strain YCK3, hits give low values): 0.908 | normalized growth (locus YER133W, strain GLC7, hits give low values): 0.941 | normalized growth (locus YFL009W, strain cdc4, hits give low values): 0.987 | normalized growth (locus YFL029C, strain CAK1, hits give low values): 0.983 | normalized growth (locus YFR003C, strain YPI1, hits give low values): 0.989 | normalized growth (locus YFR019W, strain FAB1, hits give low values): 0.93 | normalized growth (locus YFR028C, strain CDC14, hits give low values): 0.984 | normalized growth (locus YGR040W, strain KSS1, hits give low values): 0.915 | normalized growth (locus YGR052W, strain FMP48, hits give low values): 0.993 | normalized growth (locus YGR092W, strain DBF2, hits give low values): 0.935 | normalized growth [5]: 0.941 | normalized growth (locus YHR079C, strain IRE1, hits give low values): 0.962 | normalized growth (locus YHR082C, strain KSP1, hits give low values): 0.983 | normalized growth (locus YHR205W, strain SCH9, hits give low values): 0.921 | normalized growth (locus YIL147C, strain SLN1, hits give low values): 0.987 | normalized growth (locus YJL095W, strain BCK1, hits give low values): 0.947 | normalized growth (locus YJL128C, strain PBS2, hits give low values): 0.945 | normalized growth (locus YJL157C, strain FAR1, hits give low values): 0.915 | normalized growth (locus YJR016C, strain ILV3, hits give low values): 0.982 | normalized growth (locus YJR066W, strain TOR1 (second series), hits give low values): 0.888 | normalized growth (locus YJR066W, strain TOR1, hits give low values): 1.01 | normalized growth (locus YKL048C, strain ELM1, hits give low values): 0.954 | normalized growth (locus YKL067W, strain YNK1, hits give low values): 0.943 | normalized growth (locus YKL101W, strain HSL1, hits give low values): 0.927 | normalized growth (locus YKL193C, strain SDS22, hits give low values): 0.987 | normalized growth (locus YKL203C, strain TOR2, hits give low values): 0.989 | normalized growth (locus YLR113W, strain HOG1, hits give low values): 0.847 (active) | normalized growth (locus YLR133W, strain CKI1, hits give low values): 0.935 | normalized growth (locus YLR403W, strain SFP1, hits give low values): 0.9 | normalized growth (locus YML070W, strain DAK1, hits give low values): 0.9 | normalized growth (locus YMR001C, strain CDC5, hits give low values): 0.983 | normalized growth (locus YMR205C, strain PFK2 (second series), hits give low values): 0.944 | normalized growth (locus YMR277W, strain FCP1, hits give low values): 0.991 | normalized growth (locus YNL006W, strain LST8, hits give low values): 0.997 | normalized growth (locus YNL020C, strain ARK1, hits give low values): 0.935 | normalized growth (locus YNL161W, strain CBK1, hits give low values): 0.98 | normalized growth (locus YNL183C, strain NPR1, hits give low values): 0.972 | normalized growth (locus YNL207W, strain RIO2, hits give low values): 0.987 | normalized growth (locus YNL222W, strain SSU72, hits give low values): 0.991 | normalized growth (locus YNL307C, strain MCK1 (second series), hits give low values): 0.927 | normalized growth (locus YOL078W, strain AVO1, hits give low values): 0.98 | normalized growth (locus YOL136C, strain PFK27, hits give low values): 0.903 | normalized growth (locus YOR061W, strain CKA2, hits give low values): 0.936 | normalized growth (locus YOR119C, strain RIO1, hits give low values): 0.994 | normalized growth (locus YOR231W, strain MKK1, hits give low values): 0.882 | normalized growth (locus YOR329C, strain SCD5, hits give low values): 0.982 | normalized growth (locus YPL031C, strain PHO85, hits give low values): 0.952 | normalized growth (locus YPL153C, strain RAD53, hits give low values): 0.937 | normalized growth (locus YPL204W, strain HRR25, hits give low values): 0.932 | normalized growth (locus YPL209C, strain IPL1, hits give low values): 0.981 | normalized growth (locus YPL256C, strain CLN2, hits give low values): 0.889 | normalized growth (locus YPR025C, strain CCL1, hits give low values): 0.987 | normalized growth (locus YPR106W, strain ISR1, hits give low values): 0.976 | normalized growth (locus YPR111W, strain DBF20, hits give low values): 0.961 | normalized growth (strain NNK1, hits give low values): 0.973 | normalized growth (strain TSCII, hits give low values): 0.984

— PubChem BioAssay AID1159580 (chemical genetic matrix, 2015)
